An excerpt weighted towards active compounds, which were near 2.2% of everything screened.
DENV2 CPE rescue: inhibitors of DENV2 cytopathic effect | DENV2-infected cells, cytopathic effect rescue, plate reader | CPE inhibition, % at 9.99 µM | 350,000 compounds, 1.7% hits; in the data active = CPE inhibition above about 20%, passing the limit was not always enough; inconclusive = no clear call, values can overlap the other calls; tested in BHK-21 cells;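 note: 0% = median of neutral control wells and 100% = median of positive control wells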
PvdQ inh: P. aeruginosa PvdQ acylase inhibition; AID 488965; inhibition, % at 10 µM; purified PvdQ acylase, fluorescence plate reader; 340,000 compounds, 0.063% hits; in the data active = inhibition above about 30%, passing the limit was not always enough; inconclusive = no clear call, values can overlap the other calls;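 note: 0% = vehicle neutral wells and 100% = reference inhibitor wells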
PGC1a acetyl inh: PGC1a acetylation modulation, inhibitor mode; inhibition, % at 15.6 µM; 350,000 compounds, 0.17% hits; U2OS PGC1a acetylation, AlphaScreen anti-acetyl-lysine; with virally co-expressed GCN5 acetyltransferase;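 active = every replicate shows inhibition of at least 40%; inconclusive = mean inhibition at least 40% but some replicate below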;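 note: 0% = neutral control wells and 100% = positive control wells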
C2C12 statin: suppression of simvastatin myotoxicity. rescue of ATP level, % at 7.49 µM. 330,000 compounds, 0.78% hits. C2C12 myotubes + simvastatin, ATP luminescence, 48 h; scaled: DMSO 0, geranylgeraniol control 100. AID 602340;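 active = mean ATP rescue above about 67%, or every replicate alone reaching that limit, limit read from the data, passing the limit was not always enough; inconclusive = no clear call, values can overlap the other calls; inactive = mean under the limit and some replicate under it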;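 note: myotubes were challenged with 10 µM simvastatin during compound exposure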
miR122 inh: blocks miR-122 activity in Huh7 sensor cells; activation (reporter increase), % at 12.5 µM; 340,000 compounds, 0.3% hits; Huh7 miR-122 Renilla luciferase sensor, 48 h; neutral wells = 0, positive control = 100; AID 602342;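 active = mean replicate activation score at least 90 and every replicate individually at or above 90; inconclusive = only one of the two criteria met; inactive = neither criterion met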;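 note: higher luciferase means less miR-122 activity so hits act as miR-122 inhibitors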
The depositor's hits bear a star; ? = inconclusive; . = no result shown; ! = not confirmed by another sample; [ ] = dose if it differs, or a comment.

SMILES	DENV2 CPE rescue	PvdQ inh	PGC1a acetyl inh	C2C12 statin	miR122 inh
O=C(c1ccc2c(c1)OCO2)N1CCCCN2[C@H](CO)[C@@H](c3ccc(-c4ccccc4)cc3)[C@@H]2C1	26.9*	.	-8.2	.	33.2[16.7 µM]
COc1ccc2c3c([nH]c2c1)[C@H](CO)N(C(=O)Nc1c(C)noc1C)CC31CCN(CC2CC2)CC1	42.1*	.	.	.	.
O=C(Cc1cccnc1)N1CC(=O)N2[C@H](CO)[C@H](c3ccc(C#CC4CC4)cc3)[C@@H]2C1	-2.7	.	-7.9	.	.
COc1ccc(CCNC(=O)c2cnc3scc(C)n3c2=O)cc1OC	75.1*	-12.3	1.2	.	4.9
CNC[C@H]1Oc2ccc(NC(=O)Cn3cnnn3)cc2CC(=O)N([C@@H](C)CO)C[C@@H]1C	10.4	.	-1.3	3.4	2.9[16.7 µM]
Cc1ccc(NC(=O)CNC(=O)c2cccs2)cc1S(=O)(=O)Nc1ccc(Cl)cc1	9.5	-9.0	4.9	19.7	98.2*
Cc1noc(C)c1S(=O)(=O)Nc1ccc2c(c1)C(=O)N([C@@H](C)CO)C[C@H](C)[C@H](CN(C)C(=O)c1ccccc1)OCCCC[C@@H](C)O2	7.6	.	16.9	.	11.0[16.7 µM]
COc1ccccc1CN1[C@@H](CC(C)=O)c2cc(C(F)(F)F)ccc2S1(=O)=O	71.3*	-12.4	8.2	4.5	32.8
CO[C@H]1CN(C)C(=O)c2ccc(NC(=O)c3ccccc3)cc2OC[C@H](C)N(C(=O)C2CC2)C[C@@H]1C	15.9	.	1.5	.	.
CCC(=O)N1CCCCN2[C@H](CO)[C@H](c3ccc(C#Cc4cccnc4)cc3)[C@@H]2C1	-5.4	.	-3.4	-16.6	13.8[16.7 µM]
O=C(CNC(=O)c1ccccc1)OCC(=O)c1ccccc1Cl	28.4*	1.6	-2.9	.	1.3
CCC(=O)N1CCC2(CC1)CN(C(=O)CN1CCOCC1)[C@@H](CO)c1[nH]c3cc(OC)ccc3c12	-1.8	.	.	.	.
O=S(=O)(c1cccc2cccnc12)N1CCN(Cc2ccc(OCCO)cc2)CC1	41.2*	.	6.6	.	.
CC(C)C#Cc1ccc2c(c1)O[C@H](CN(C)C(=O)c1cccnc1)[C@@H](C)CN([C@@H](C)CO)S2(=O)=O	?	.	-0.8	-13.2	-19.9[16.7 µM]
CCCCC1=CC2=CC(=O)C(C)(OC(=O)CC)C(=O)C2=CN1c1ccc(OC)cc1 (centres undefined)	-2.1	-1.9	2.7	13.3	-5.9
COc1ccccc1NC(=O)N1CCN(c2ccc(F)cc2)CC1	.	-3.0	-1.9	2.4	-4.1
N#CCc1ccc(NS(=O)(=O)c2ccc(C3CCCCC3)cc2)cc1	-4.8	-9.7	.	.	182.4*
C[C@H]1CN([C@@H](C)CO)C(=O)CCCn2nncc2CO[C@H]1CN(C)S(=O)(=O)c1ccccc1F	27.4*!	.	-6.5	20.9	-2.3
C[C@@H]1CN([C@H](C)CO)C(=O)Cc2cc(NC(=O)CCCCCC(=O)Nc3ccccc3N)ccc2O[C@@H]1CN(C)C(=O)Nc1ccc2c(c1)OCO2	-2.8	.	-11.2	9.1	6.0[16.7 µM]
C[C@@H]1CN([C@@H](C)CO)C(=O)c2cc(NS(=O)(=O)c3ccccc3)ccc2O[C@@H]1CN(C)C(=O)Nc1ccc2c(c1)OCO2	49.1*	.	4.1	.	6.4[16.7 µM]
O=C(NC1CCSc2ccccc21)c1cccc(Br)c1 (centres undefined)	1.7	10.5	-5.6	8.3	5.5
CCC(=O)Nc1ccc2c(c1)OC[C@H](C)N(C(=O)CC)C[C@H](C)[C@@H](OC)CN(C)C2=O	35.3*	.	-7.6	.	.
C[C@@H]1CN([C@@H](C)CO)C(=O)Cc2cc(NC(=O)Nc3ccc(F)cc3)ccc2O[C@@H]1CN(C)C(=O)Nc1cccc2ccccc12	41.0*	.	-2.4	23.7	58.2[16.7 µM]
OC(CN1CCOCC1)Cn1c(-c2cccc(Cl)c2)nc2ccccc21 (centres undefined)	.	31.9*	.	5.0	-1.1
CCCCOc1ccc(C(O)(CCN2CCOCC2)c2ccccc2)cc1 (centres undefined)	-1.3	-6.5	2.9	-10.3	1.8
SMILES	DENV2 CPE rescue	PvdQ inh	PGC1a acetyl inh	C2C12 statin	miR122 inh
C[C@@H]1CCCCO[C@@H](CN(C)Cc2ccccc2)[C@@H](C)CN([C@@H](C)CO)C(=O)c2cc(NC(=O)c3ccncc3)ccc2O1	-5.0	.	-0.6	.	-2.6[16.7 µM]
C[C@@H]1CN([C@H](C)CO)C(=O)c2cc(NC(=O)CCC(F)(F)F)ccc2O[C@@H](C)CCCCO[C@@H]1CN(C)C(=O)C1CCCCC1	87.5*	.	-1.9	.	8.0[16.7 µM]
N#Cc1ccc(-c2ccc([C@H]3[C@H](CO)N4CCCCN(C(=O)Nc5ccc(F)cc5)C[C@@H]34)cc2)cc1	48.7*	.	-6.0	21.8	-2.0[16.7 µM]
O=C(NCC1CCCO1)[C@@H]1CSC2c3ccccc3C(=O)N21 (some centres undefined)	.	0.1	-3.3	-0.4	-6.7
O=C(C1CCOCC1)N1C[C@H]2[C@@H](c3ccccc31)[C@@H](CO)N2Cc1ccccc1Cl	14.9	.	-12.8	-8.7	20.0[16.7 µM]
Cn1cnnc1SCC(=O)N1CCN(C(=O)c2ccco2)CC1	0.7	-4.3	-9.3	.	.
O=C(C[C@H]1CC[C@@H]2[C@H](COC[C@H](O)CN2Cc2ccc3c(c2)OCO3)O1)Nc1ccc(-c2ccccc2)cc1	-3.4	.	-4.3	-18.9	-4.4[16.7 µM]
N#Cc1ccc(C23OCCN2CCn2c3c3ccccc3[n+]2[O-])cc1 (centres undefined)	8.7	-5.7	8.7	-5.6	1.1
C[C@@H](NC(=O)c1ncn(C)c1C(=O)N[C@H](C)c1ccccc1)c1ccccc1	89.8*	-10.7	-17.8	9.2	-1.8
CN1CCN(C(=O)C[C@@H]2CC[C@H]3[C@H](COc4ccc(NC(=O)C5CCCC5)cc4C(=O)N3C)O2)CC1	25.3*	.	.	.	.
COc1ccc(CCNC(=O)C2CCC(CNc3c(N4CCCC4)c(=O)c3=O)CC2)cc1OC (centres undefined)	.	2.7	9.5	85.7*	-2.0
Cn1c(=O)c2cc(S(=O)(=O)NCCC(=O)NCc3ccccc3Cl)ccc2n(C)c1=O	.	-7.1	46.6*	1.6	.
C/C=C/c1ccc([C@@H]2[C@@H](CO)N(C(C)=O)[C@@H]2CNC(=O)CC2CC2)cc1	85.6*	.	-0.2	3.6	0.0[16.7 µM]
O=C1[C@H]2[C@@H](/C=C/c3ccccc3)N3C(=O)CN(CCO)C(=O)[C@@]3(Cc3ccccc3)[C@H]2C(=O)N1c1ccccc1	56.5*	8.0	15.8	-2.2	-4.0
S=C(c1ccccc1)N1CCCc2ccccc21	.	9.7	-15.3	2.2	1.3
COc1cccc(OC)c1C(=O)n1nc(C)cc1C	.	-11.8	3.0	5.4	4.2
C[C@@H]1CN([C@H](C)CO)C(=O)Cc2cc(NS(=O)(=O)c3cn(C)cn3)ccc2O[C@H]1CN(C)CC1CC1	?	.	1.8	6.6	7.1[16.7 µM]
COc1ccc2c3c([nH]c2c1)[C@H](CO)N(C(=O)c1ccc(F)cc1)CC31CN(C(=O)NC(C)C)C1	6.9	.	1.1	.	.
CCCCC1=CC2=CC(=O)C(C)(OC(=O)CC)C(=O)C2=CN1c1cccc(C#N)c1 (centres undefined)	25.8*	-16.9	6.8	.	4.5
Cc1cc(C(=O)Nc2cccc3c2O[C@@H](CN(C)C(=O)NC2CCCCC2)[C@@H](C)CN([C@H](C)CO)C3=O)n(C)n1	15.8	.	4.2	-5.7	-0.5[16.7 µM]
